# IL-1B inflam inh – qHTS for Inhibitors of Inflammasome Signaling: IL-1-beta AlphaLISA Primary Screen. 360,000 tested, 4.7% active. THP-1 LPS/ATP IL-1B secretion, AlphaLISA, 16 h; hits give low values. activity change, % at 57.5 µM. AID 743279, 2014; in the data active = activity change below about -50%; inconclusive = mostly about -30% to -49%; note: % is set by controls: 0 for no effect and ±100 for the full control effect
#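 THP-1 cells pretreated 1 hr with compounds (up to 57.5 uM final), then stimulated with LPS (250 ng/mL final) plus ATP (1.25 mM final); secreted IL-1B measured by AlphaLISA after 16 hr, decreased signal indicating inhibition.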
# TDP1 cell noCPT – qHTS for Inhibitors of human tyrosyl-DNA phosphodiesterase 1 (TDP1): qHTS in cells in absence of CPT; DT40 Tdp1-/- hTDP1 cells, no CPT, ATP luminescence, 48 h; Potency, µM (doses to about 46.2 µM), without a hit: top-dose activity change, negative = growth inhibition, actives largely listed as inhibitors; 420,000 tested, 15% active; AID 686978, 2013; note: potency is the fitted concentration of half-maximal effect; % is set by controls: 0 for no effect and ±100 for the full control effect; nearly all actives have a fitted effect of over 55% in size
#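 Compound effects on proliferation are scored in DT40 Tdp1-/-;hTDP1 cells in the absence of CPT. ATP levels (CellTiter-Glo luminescence) are recorded after a ≥48 hr, 37 °C incubation.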
# TGFb inhibitor – qHTS for Inhibitors of TGF-b; Potency, µM (series often up to 46.1 µM), for inactives: top-dose activity, negative = inhibition, most hits filed as inhibitors; HepG2 CAGA-GFP TGF-b/SMAD3 reporter, GFP fluorescence, 18 h; TGF-beta stimulated, 500 pg/mL final; AID 588855, 2011; 410,000 tested, 1.2% active; note: potency is the fitted concentration of half-maximal effect; % is set by controls: 0 for no effect and ±100 for the full control effect; nearly all actives have a fitted effect of over 65% in size
#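 GFP signal (ex488/em500-530) from TGF-beta-stimulated HEPG2 CAGA-GFP cells, 500 pg/mL final, 18 h at 37 degrees C in DMEM plus 1% FBS, normalized to unstimulated and DMSO-stimulated controls.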
# DT40 TDP1 CPT – qHTS for Inhibitors of human tyrosyl-DNA phosphodiesterase 1 (TDP1): qHTS in cells in presence of CPT; chicken DT40 Tdp1-/-;hTDP1 cells + 20 nM CPT, ATP luminescence, 48 h; Potency, µM (titrated, usually from 46.2 µM), for the others: top-dose activity change, negative = growth inhibition, usual class: inhibitors; 420,000 tested, 12% active; note: potency is the fitted concentration of half-maximal effect; % is set by controls: 0 for no effect and ±100 for the full control effect; nearly all actives have a fitted effect of over 55% in size
#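 Cell growth measured by CellTiter-Glo luminescence after a minimum 48 h, 37 C compound exposure with 20 nM CPT in Tdp1-knockout DT40 cells stably expressing hTDP1, seeded 400/well; qHTS titration format.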
# HepG2 tox – qHTS for Inhibitors of TGF-b: Cytotox Counterscreen; HepG2 CAGA-GFP viability, ATP luminescence, 18 h; 410,000 tested, 0.76% active; AID 588856, 2011; Potency, µM (doses to about 46.1 µM), without a hit: at the top dose activity change, negative = cytotoxicity, hits mostly cytotoxic; note: potency is the fitted concentration of half-maximal effect
#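 HepG2 CAGA-GFP cells (1000/well, DMEM with 1% FBS) received compound, then TGF-beta at 500 pg/mL final, and were incubated 18 hours at 37 degrees C. Viability was read by CellTiter-Glo luminescence. Media-only wells were set as complete cell-killing and DMSO as no toxicity.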
# TDP1 block – qHTS Assay for Inhibitors of Tyrosyl-DNA Phosphodiesterase (TDP1); recombinant TDP1, AlphaScreen DNA substrate cleavage; Tyrosyl-DNA phosphodiesterase 1 (Homo sapiens), Q9NUW8; AID 485290, 2010; Potency, µM (series often up to 130 µM), for the others: at the highest dose activity change, negative = inhibition, most hits filed as inhibitors; 350,000 tested, 0.28% active; note: potency is the fitted concentration of half-maximal effect; % is set by controls: 0 for no effect and ±100 for the full control effect; nearly all actives have a fitted effect of over 40% in size
# Target sequence (Q9NUW8 whole entry, looked up): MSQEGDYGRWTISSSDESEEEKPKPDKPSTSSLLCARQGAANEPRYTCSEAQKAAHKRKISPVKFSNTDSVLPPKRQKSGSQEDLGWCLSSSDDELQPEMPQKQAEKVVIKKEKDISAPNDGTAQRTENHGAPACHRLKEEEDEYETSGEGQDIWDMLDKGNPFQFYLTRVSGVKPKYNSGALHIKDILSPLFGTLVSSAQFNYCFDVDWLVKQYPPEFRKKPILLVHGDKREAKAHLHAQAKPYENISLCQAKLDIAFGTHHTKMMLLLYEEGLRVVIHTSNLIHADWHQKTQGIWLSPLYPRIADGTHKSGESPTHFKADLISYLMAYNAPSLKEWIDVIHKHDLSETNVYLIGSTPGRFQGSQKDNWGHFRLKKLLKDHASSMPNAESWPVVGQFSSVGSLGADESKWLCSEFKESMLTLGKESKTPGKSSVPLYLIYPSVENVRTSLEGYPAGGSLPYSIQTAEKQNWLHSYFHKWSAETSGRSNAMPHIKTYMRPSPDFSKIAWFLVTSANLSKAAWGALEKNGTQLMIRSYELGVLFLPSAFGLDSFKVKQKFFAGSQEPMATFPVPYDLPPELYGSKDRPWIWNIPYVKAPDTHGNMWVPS
#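 Here, a 5' biotin and 3' phosphotyrosine-FITC DNA oligonucleotide reports Tdp1 activity: intact substrate bridges AlphaScreen beads, while cleavage leaves a 3' phosphate and drops signal. All incubations at room temperature.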
# Numbers without * were called inactive; u = inconclusive; x = no result shown; [ ] = remark or other dose. An excerpt weighted towards active compounds, which were near 19% of everything screened. Unless noted, calls come from the whole dose curve; as a rule, active = well fitted curve in the direction sought with a large enough effect; inconclusive = small, poorly fitted or top-dose-only effect, or another doubt; inactive = no such curve, though single readings can be large; an effect the other way counts as inactive or inconclusive.
SMILES,IL-1B inflam inh,TDP1 cell noCPT,TGFb inhibitor,DT40 TDP1 CPT,HepG2 tox,TDP1 block
COc1ccc(NS(=O)(=O)c2ccc(N3CCCCC3)c(N)c2)cc1,-5.0,1.3µM*,u,2.59µM*,-30.6%,1.9%[56.1 µM]
NC(=S)N=Nc1ccc(NN=C(N)N)cc1,-23.2,1.46µM*,-9.1%,1.3µM*,3.5%,x
O=C(NCCOc1ccccc1F)c1cc([N+](=O)[O-])ccc1N1CCOCC1,13.9,3.66µM*,0.0%,5.17µM*,-5.7%,6.3%[56.1 µM]
Cc1cccc(NS(=O)(=O)c2ccc3c(c2)Cc2cc(S(=O)(=O)Nc4cccc(C)c4C)ccc2-3)c1C,7.0,5.17µM*,-5.7%,6.51µM*,-1.5%,3.5%
O=C(C[C@H]1CC[C@@H]2[C@H](COC[C@H](O)CN2Cc2cccc(C(F)(F)F)c2)O1)NCCc1ccccc1,-16.2,13µM*,x,20.6µM*,x,x
CC1CCN(C(=O)c2cnn(-c3ccc(Cl)cc3)c2C2CCN(C(=O)OC(C)(C)C)CC2)CC1,x,-9.0%,-20.6%,3.0%,0.2%,-8.5%
CN(C)CCCNc1nc2cc(-c3ccc(F)cc3)sc2c(=O)n1C,-15.0,18.4µM*,u,18.4µM*,-84.5%,x
Cc1cc(C)c2oc(-c3cccc(NC(=O)c4ccc(Br)o4)c3)nc2c1,x,u,-18.6%,u,-2.1%,-4.0%[12.3 µM]
CCOC(=O)c1c(-c2ccccc2)oc2ccc(NS(=O)(=O)c3ccccc3)cc12,x,-29.3%,15.8µM*,u,-57.8%,x
CCOC(=O)c1c(-c2ccc(Cl)cc2)c(C#N)c(=O)n(N)c1N,30.8,0.517µM*,27.2%,u,5.3%,2.8%
O=C(COc1cccc(Br)c1)Nc1ccc(N2CCOCC2)cc1N1CCOCC1,15.2,u,-7.6%,18.4µM*,-15.6%,1.4%
COc1cccc(-n2ccnc2SCC(=O)Nc2ccc(Cl)c(Cl)c2)c1,x,u,-21.4%,-25.8%,0.9%,2.2%
CCOc1ccc(-n2c(C)nc3cc(C(=O)NCCC4=CCCCC4)ccc32)cc1,x,16.4µM*,17.8µM*,18.4µM*,-30.6%,3.8%
COc1ccccc1NC(=O)CCN1CCCCC1,x,3.6%,-10.1%,3.2%,1.7%,0.4%[12.3 µM]
O=C(CCNC(=O)c1ccccc1Cl)Nc1cccc(C(F)(F)F)c1,-18.5,-18.2%,-24.5%,-9.7%,-5.0%,-1.1%
C[C@H]1CN([C@@H](C)CO)C(=O)CCCn2nncc2CO[C@H]1CN(C)C(=O)c1ccccc1,11.0,u,0.9%,-7.6%,-1.3%,x
COc1ccc(S(=O)(=O)NN=C2CCCC2)cc1,15.1,-5.1%,1.9%,-7.4%,-10.5%,4.1%
CCOc1ccc(N=Nc2c(=O)[nH]n3c(=O)cc(C)[nH]c23)cc1,16.5,u,3.9%,20.6µM*,-33.4%,6.7%
Cc1nc(CC(=O)Nc2cc(Cl)ccc2C)cs1,x,-4.8%,-0.6%,-0.8%,-1.3%,4.7%
CC(C)(C)c1ccc(C(=O)NCC(=O)OCc2cc(=O)n3nc(C4CC4)sc3n2)cc1,x,-21.2%,-27.4%,-4.2%,-10.2%,5.8%
COc1cccc(N2CN(CCc3ccccc3)CNC2=S)c1,x,u,1.2%,5.7%,5.9%,0.0%
CSc1nc(C(C)C)ccc1CNC(=O)CC(C)c1ccccc1 (centres undefined),18.0,23.1µM*,u,-25.2%,14.7%,x
CCc1ccccc1NC(=O)CCCSc1nc(-c2ccco2)cc(C(F)(F)F)n1,x,-22.1%,5.1%,-9.1%,3.3%,4.2%
COc1ccccc1C1(CC(=O)Nc2nccs2)CCOC(C(C)C)C1 (centres undefined),38.9,4.61µM*,u,5.17µM*,-15.2%,3.2%
N#C/C(=C\c1ccccc1OCc1ccc(C(=O)O)cc1)C(=O)Nc1ccc(O)cc1,u,-15.3%,3.9%,2.2%,5.9%,2.5%
SMILES,IL-1B inflam inh,TDP1 cell noCPT,TGFb inhibitor,DT40 TDP1 CPT,HepG2 tox,TDP1 block
O=C(NN1CCN(Cc2ccccc2Cl)CC1)c1ccc(Cl)cc1,6.8,11.6µM*,-5.8%,u,11.3%,4.2%
C=CCC(CC=C)(CNC(=O)C(=O)Nc1cccc(C(F)(F)F)c1)c1ccccc1,x,20.6µM*,3.0%,18.4µM*,0.3%,2.3%
Fc1ccc(NC(=S)Nc2cccc3cnccc23)cc1,22.0,-8.9%,11.8%,6.2%,0.5%,1.2%
COCC(=O)Nc1ccc2c(c1)[C@@H]1C[C@H](CC(=O)NCc3cccc(F)c3)O[C@@H](CO)[C@@H]1O2,9.1,-19.1%,40.3%,-23.2%,-3.1%,x
CCOc1ccccc1NC(=O)Cn1c(=O)n(Cc2cccs2)c(=O)c2cccnc21,x,-5.7%,1.4%,2.3%,-14.0%,-4.9%
CCc1nc(Oc2cccc(F)c2)c2oc3ccccc3c2n1,x,u,0.1%,u,-28.1%,u
Cc1cccc(NC(=O)N2CCC(CN3CCCCCC3)CC2)c1C,x,u,-0.1%,u,-33.1%,2.5%
COc1ccc(Cc2nc3ccc(C(=O)NC4CCOC4)cc3o2)cc1 (centres undefined),33.4,13.5%,-7.6%,-4.1%,1.5%,1.5%
COCCNC(=O)/C(C#N)=C/c1cc(C)n(C2CCCCC2)c1C,-14.7,16.4µM*,-12.8%,u,-15.8%,0.0%
NC(=O)SCC(=O)Nc1ccc(Cl)cc1,-88.7*,u,u,20.6µM*,-74.4%,9.3%
O=C1c2cc(F)ccc2OC2(CCNCC2)C12CC(c1ccccc1)=NO2 (centres undefined),-53.2*,u,1.4%,14.6µM*,-50.4%,2.4%
